# Screening data deposited in PubChem by National Center for Advancing Translational Sciences (NCATS).
# Rows were chosen to be rich in hits. Some 21% of all compounds tested hit in one or more screens of this group.
# Gal4-VP16 FLuc = counter-screen for ROR gamma inhibitors: Gal4-VP16 reporter; Drosophila S2 Gal4-VP16 UAS-luciferase, luminescence, 20 h; Potency, µM (top dose mostly 53.6 µM), for the others: at the highest dose activity, negative = inhibition, usual class: inhibitors; 310,000 compounds, 3.5% hits; AID 2546;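 further: Gal4-VP16 expression switched on by copper sulfate through the metallothionein promoter; potency means the concentration at half of the fitted maximal effect; nearly all actives have a fitted effect of over 50% in size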
# IL1B secr inh = inhibitors of inflammasome signaling (IL-1 beta secretion); 360,000 compounds, 4.7% hits; activity change, % at 57.5 µM; THP-1 LPS/ATP IL-1B secretion, AlphaLISA, 16 h; stronger effect = lower value; AID 743279; in the data active means activity change below about -50%; inconclusive means mostly about -30% to -49%
#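 Secreted IL-1B measured by AlphaLISA bead assay after 16 h compound exposure of THP-1 cells; compounds (final up to 57.5 uM) added 1 h before LPS (250 ng/mL) and ATP (1.25 mM) stimulation; lower signal means less secretion.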
# TDP1 cell noCPT = qHTS for Inhibitors of human tyrosyl-DNA phosphodiesterase 1 (TDP1): qHTS in cells in absence of CPT | AID 686978, 2013 | 420,000 compounds, 15% hits | Potency, µM (doses to about 46.2 µM), inactives show at the highest dose activity change, negative = growth inhibition, most hits filed as inhibitors | DT40 Tdp1-/- hTDP1 cells, no CPT, ATP luminescence, 48 h; further: potency means the concentration at half of the fitted maximal effect; nearly all actives have a fitted effect of over 55% in size
#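 Camptothecin absent (DMSO only). Human TDP1-complemented DT40 knockout cells, 400 cells/well, 37 °C for minimum 48 hr; ATP measured via CellTiter-Glo, 30 min dark incubation, luminescence.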
# DT40 TDP1 CPT = DT40-hTDP1 cell growth loss with CPT; chicken DT40 Tdp1-/-;hTDP1 cells + 20 nM CPT, ATP luminescence, 48 h; Potency, µM (doses to about 46.2 µM), for the others: at the highest dose activity change, negative = growth inhibition, most hits filed as inhibitors; 420,000 compounds, 12% hits; further: potency means the concentration at half of the fitted maximal effect; nearly all actives have a fitted effect of over 55% in size
#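 Cell growth measured by CellTiter-Glo luminescence after a minimum 48 h, 37 C compound exposure with 20 nM CPT in Tdp1-knockout DT40 cells stably expressing hTDP1, seeded 400/well; qHTS titration format.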
# ELG1 repair inh = blocks ELG1-dependent DNA repair in HEK293T cells; HEK293T ELG1-luciferase reporter, luminescence, 16 h; DNA damage induced by 5-fluorouridine; Potency, µM (titrated, usually from 46.1 µM), for the others: at the highest dose activity change, negative = inhibition, actives largely listed as inhibitors; 330,000 compounds, 2.3% hits; AID 504467; further: potency means the concentration at half of the fitted maximal effect; nearly all actives have a fitted effect of over 55% in size
#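 In this reporter screen, reduction of luminescence relative to DMSO vehicle indicated activity. Compounds and 5-fluorouridine were added together to 2,000 cells per well, incubated for 16 hr at 37 °C, then developed with ONE-Glo.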
# RORgamma inh = ROR gamma (mouse) transcription inhibition | P51450 | Potency, µM (titrated, usually from 53.6 µM), for inactives: top-dose activity change, negative = inhibition, actives largely listed as inhibitors | 310,000 compounds, 5.4% hits | AID 2551 | Drosophila S2 Gal4-RORgamma UAS-luciferase reporter, 20 h; further: potency means the concentration at half of the fitted maximal effect; nearly all actives have a fitted effect of over 60% in size
# Target sequence (P51450 whole entry, looked up, the tested form may be a part): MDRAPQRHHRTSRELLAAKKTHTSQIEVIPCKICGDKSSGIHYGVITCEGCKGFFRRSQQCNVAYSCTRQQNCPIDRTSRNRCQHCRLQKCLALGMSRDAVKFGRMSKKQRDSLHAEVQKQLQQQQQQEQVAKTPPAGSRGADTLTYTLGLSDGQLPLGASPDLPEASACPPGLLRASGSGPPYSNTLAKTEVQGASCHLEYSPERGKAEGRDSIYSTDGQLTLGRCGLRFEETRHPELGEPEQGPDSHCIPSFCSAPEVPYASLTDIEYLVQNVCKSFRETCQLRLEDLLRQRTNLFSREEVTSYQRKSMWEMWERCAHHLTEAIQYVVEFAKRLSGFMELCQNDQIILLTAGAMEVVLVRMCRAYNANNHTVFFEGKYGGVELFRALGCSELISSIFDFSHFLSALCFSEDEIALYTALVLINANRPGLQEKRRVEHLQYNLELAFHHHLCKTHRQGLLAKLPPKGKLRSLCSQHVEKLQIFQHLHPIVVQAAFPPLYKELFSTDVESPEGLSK
#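 Drosophila Schneider cells stably carrying a metallothionein-driven Gal4 DBD–ROR gamma fusion and a UAS-Photinus luciferase reporter were exposed to compound for 1 hr, then induced with copper sulfate (700 uM final) for 20 hr at ambient temperature before luminescence reading.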
# Active calls of the source: *; i = inactive; ? = inconclusive; . = not tested or not shown; [ ] = dose if it differs, or a comment. Unless noted, the call rests on the fitted dose curve; in most records, active means well fitted curve in the direction sought with a large enough effect; inconclusive means small, poorly fitted or top-dose-only effect, or another doubt; inactive means no such curve, though single readings can be large; an effect the other way counts as inactive or inconclusive. On the % scale 0 is the no-effect control and ±100 the full control effect.
SMILES,Gal4-VP16 FLuc,IL1B secr inh,TDP1 cell noCPT,DT40 TDP1 CPT,ELG1 repair inh,RORgamma inh
CN(C)c1ccc(/C=C/c2ccnc3ccc(N)cc23)cc1,.,.,?,18µM*,.,.
Nc1nc2n(n1)C(c1ccc(Cl)cc1)CC(c1ccc(F)cc1)N2 (configuration not stated),-1%,?,?,?,-2%,-8%
COc1ccc(/C=C(/NC(=O)c2ccccc2)c2nc3ccccc3[nH]2)cc1OC,-12%,33,?,?,-13%,21%
Cc1cc(CNC(=O)c2cnn(-c3ncc4c(n3)-c3ccccc3CC4)c2C2CC2)on1,.,.,?,16µM*,.,.
O=c1[nH]/c(=C/c2ccc3c(c2)OCO3)c(=O)[nH]/c1=C/c1ccc2c(c1)OCO2,.,.,-9%,-2%,.,.
CCO[C@@H]1OC(C(=O)NCc2ccccc2)=C[C@H](C2CC2)[C@H]1CCCO,-10%,24,-19%,-10%,?,7%
CC(C)N(Cc1nc(-c2ccc(Cl)cc2)no1)C(=O)c1ccc(C(C)(C)C)cc1,.,.,?,-27%,.,.
Cc1ccccc1OC1CCN(C(=O)C2CCC(=O)N(C3CCCC3)C2)CC1 (configuration not stated),1%,36,15µM*,?,-2%,38%
O=C(NC(=S)Nc1ccccc1Br)C1CCC1,5µM*,44,-2%,-19%,-5%,3.2µM*
CN1CCN(c2ncc3nc(CCc4ccccc4)c(=O)n(Cc4cccs4)c3n2)CC1,8%,.,21µM*,?,.,-28%
O=C(Nc1nc(-c2ccccn2)cs1)c1cc(Cl)ccc1[N+](=O)[O-],2.8µM*,58,1.5µM*,0.82µM*,?,1.1µM*
CC1CC(N(C(=O)c2ccco2)c2ccccc2)c2ccccc2N1 (configuration not stated),-2%,0,15µM*,?,0%,3%
Cc1ccc2nc(COC(=O)c3cnccn3)cc(=O)n2c1,.,0,4%,3%,26%,.
CN(C)c1ccc(/C=C/c2ccnc3ccc(Br)cc23)cc1,.,.,5.6µM*,5.6µM*,.,.
CCCCCCCCN1[C@@H](CC(=O)O)c2cc(C(F)(F)F)ccc2S1(=O)=O,.,8,?,?,.,.
Cc1ccc2c(=O)c(C(=O)c3ccc(F)cc3)cn(CC(=O)NCCc3ccccc3)c2n1,.,.,-21%,-25%,.,.
O=C(NCc1ccco1)c1cc2nc(-c3cccs3)cc(C(F)(F)F)n2n1,-1%,-21,?,?,-8%,3%
COC(=O)Cn1c(C(=O)N(C)C)cc2c1C[C@H]1CN(C(=O)c3ccccc3)[C@@](Cc3ccc(OC)cc3)(C(=O)OC)[C@@H]21,0%,.,.,.,.,10%
O=C(CN(C(=O)c1csnn1)c1ccc(F)cc1)NCc1ccc2c(c1)OCO2,6%,-3,-13%,0%,-16%,2%
CCC(CC)NC(=O)CON=C1c2ccccc2-c2ccccc21,-21%,-16,16µM*,21µM*,-11%,-28%
